Compound activity: PubChem BioAssay, several laboratories
Compounds with a hit are over-represented: about 4.7% of the library has one in this group of screens.
MPTP inh: mitochondrial permeability transition pore inhibitors, primary screen, biochemical, isolated mouse mitochondria, absorbance; Ca2+ swelling absorbance, 30 min; inhibition, % at 10 µM; 360,000 tested, 1.4% active; AID 602449, 2012;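 active means inhibition of 50% or more, scaled per plate between neutral and stimulator controls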
ADAM17 inh: ADAM17 inhibitors, primary screen, biochemical, QFRET; Disintegrin and metalloproteinase domain-containing protein 17 (Homo sapiens), P78536; recombinant ADAM17, EDANS/DABCYL FRET peptide cleavage; inhibition, % at 6.95 µM; 370,000 tested, 0.83% active; AID 720648, 2013;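 active means inhibition above the mean of compounds lying between control limits plus 3 SD, set per campaign, cut at about 8.5% in these data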
Pemphigus Ab inh: inhibitors of pemphigus antibody binding to DSG3, primary screen, biochemical, bead-based, flow cytometry, scFv-GFP; Desmoglein-3 (Homo sapiens), P32926; DSG3-coupled beads, scFv-anti-DSG3-GFP binding; stronger effect = lower value; binding (percent of control), % at 10 µM; 310,000 tested, 0.48% active;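 active means binding more than 3 SD below its plate's average and above zero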;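 further: hits lower antibody fragment binding to DSG3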
KLK7 zymogen act: proKLK7 zymogen activators, primary screen, biochemical, fluorescence intensity; purified proKLK7, EDANS-DABCYL substrate fluorescence; 100% is mature enzyme control, 0% vehicle; 370,000 tested, 0.9% active; activation, % at 7 µM; Kallikrein-7 (Homo sapiens), P49862; AID 652039, 2013;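 active means activation above the mean of all tested compounds plus 3 SD, computed per campaign excluding outliers beyond control limits, cut at about 13% in these data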
Target sequence (P49862 whole entry, looked up): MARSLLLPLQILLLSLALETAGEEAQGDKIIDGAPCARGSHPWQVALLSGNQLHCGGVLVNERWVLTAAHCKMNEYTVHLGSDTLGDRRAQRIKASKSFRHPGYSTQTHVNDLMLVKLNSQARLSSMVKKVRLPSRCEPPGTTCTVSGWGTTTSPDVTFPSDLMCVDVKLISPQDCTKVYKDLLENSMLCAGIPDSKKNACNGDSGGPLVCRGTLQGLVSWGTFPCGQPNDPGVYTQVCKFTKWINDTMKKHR
rCAG RNA binder: binders of r(CAG) RNA repeats, primary screen, biochemical, fluorescence; r(CAG) RNA repeat, TO-PRO-1 dye displacement fluorescence; inhibition, % at 3 µM; 370,000 tested, 1.3% active; AID 651821, 2012;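 active means inhibition above the plate cutoff, the mean of all test compounds on that plate plus 3 SD, cut at about 35% in these data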;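 further: higher means more dye released from RNA so lower well fluorescence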
ADAM10 inh: human ADAM10 inhibitors, primary screen, biochemical, QFRET, HTS. Disintegrin and metalloproteinase domain-containing protein 10 (Homo sapiens), O14672. recombinant ADAM10, EDANS/DABCYL FRET peptide cleavage, 3 h. inhibition, % at 7 µM. 370,000 tested, 0.62% active. AID 720582, 2013;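 active means inhibition above a per-campaign cutoff equal to the mean of compounds falling between control-based bounds plus 3 SD, cut at about 20% in these data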
rCAG binder conf: small molecules binding CAG repeat RNA – biochemical, fluorescence, confirmation; inhibition, % at 3 µM; shares compounds with rCAG RNA binder; AID 652065, 2013; 4,300 tested, 70% active; r(CAG) RNA repeat, TO-PRO-1 dye displacement fluorescence;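 active means inhibition above a per-plate cutoff, the mean inhibition of sample wells plus 3 SD, cut at about 35% in these data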;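 further: loss of TO-PRO-1 fluorescence as compound displaces dye from 1x1 AA loop RNA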
DNA CAG counter: displacement of TO-PRO-1 from CAG DNA duplex, counter-screen for rCAG RNA repeat binder project, biochemical, fluorescence, TO-PRO-1 dye, d(CAG) DNA oligo | AID 652068, 2013 | d(CAG) DNA oligo TO-PRO-1 dye displacement | 4,300 tested, 94% active | inhibition, % at 3 µM | shares compounds with rCAG RNA binder;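 active means inhibition above its plate's cutoff, the mean test-well inhibition plus 3 SD, cut at about 4.8% in these data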;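 further: hits displace the dye from DNA and so lower well fluorescence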
dCAG dye DR: inhibitors of DNA CAG/GTC TO-PRO-1 complex, dose response, counter-screen for rCAG RNA repeat binder project, biochemical, fluorescence, TO-PRO-1 dye; shares compounds with rCAG RNA binder; DNA CAG/GTC duplex TO-PRO-1 dye displacement fluorescence; IC50, µM; 250 tested, 20% active; AID 686960, 2013; in the data active means IC50 below about 10 µM
Numbers stand for hits; 0 = inactive; - = not tested or not shown.

SMILES	MPTP inh	ADAM17 inh	Pemphigus Ab inh	KLK7 zymogen act	rCAG RNA binder	ADAM10 inh	rCAG binder conf	DNA CAG counter	others
CCCn1c2ccccc2c2cnn(CC(=O)N3CCN(C4CCCCC4)CC3)c(=O)c21	0	-	0	-	-	-	-	-
Cc1nn(-c2ccccc2)c(Cl)c1/C=C(\CC(=O)O)c1nc2ccccc2s1	0	0	0	0	42	0	43	13
CCCn1nc(C(=O)Nc2ccc(S(=O)(=O)Nc3nccs3)cc2)c2ccccc2c1=O	0	0	0	0	65	0	56	23
O=C(O)CNS(=O)(=O)c1cccc(Cl)c1	0	0	0	0	0	0	-	-
Oc1c(/C=C/C=C/C=Nc2ccccc2)sc(=S)n1Cc1ccccc1	0	0	0	0	46	0	38	20
CCCOc1ccc(C(=O)N/N=C/c2ccc(-c3ccc(S(=O)(=O)Nc4ncccn4)cc3)o2)cc1	0	0	-	0	54	0	60	24
CCC(=O)NCc1csc(-c2cccs2)n1	0	0	-	0	0	0	-	-
COc1ccc(N2C[C@H](C)[C@@H](CC(=O)Nc3ccccc3)C2=O)cc1	0	0	0	0	0	0	-	-
COc1cccc(C(=O)Oc2ccc(/C=N/Nc3ccc(C(=O)O)cc3)cc2OC)c1	0	0	0	0	70	0	67	25
Cc1[nH]n(-c2ccccc2)c(=O)c1C1(C(F)(F)F)C(=O)N(c2ccccc2)C2=C1C(=O)CC(C)(C)C2 (centres undefined)	0	0	0	0	36	0	0	7.3
Cc1ccccc1NC(=O)C(C)Sc1nnc(CN2CCCC2)n1Cc1ccccc1 (centres undefined)	0	0	0	0	0	0	-	-
O=C(CN1C(=O)S/C(=C\c2cccs2)C1=O)Nc1ccc(O)c(C(=O)O)c1	0	0	0	0	52	0	37	10
Cc1cc(NS(=O)(=O)c2ccc(NC(=O)C(C)Oc3ccc(C(C)C)cc3)cc2)no1 (centres undefined)	0	0	0	0	47	0	49	16
CCOC(=O)c1cccc(NC(=O)CCc2nc(-c3ccc(C)cc3)no2)c1	0	0	0	0	0	0	-	-
O=c1cc(-c2ccccc2Cl)oc2c(NS(=O)(=O)c3ccccc3C(F)(F)F)ccc(O)c12	0	0	0	0	0	0	-	-
CC1CCN(C(=O)c2[nH]cnc2C(=O)N(C)CCO)CC1	-	0	-	0	0	0	-	-
COc1ccccc1Cc1c(-c2ccc(C)cc2)nc2ccc(Br)cn12	0	0	-	0	0	0	-	-
CCOc1ccc(NS(=O)(=O)c2ccc(NS(=O)(=O)c3ccc(SC)cc3)cc2)cc1	0	0	0	0	49	0	55	18
CC(C)(C)c1ccc(/C=N/Nc2ccc(C(=O)O)cc2)cc1	0	0	0	0	39	0	36	8.8
C=C(C)C(=O)N1CCN(C(=O)C(=C)C)c2ccccc21	0	0	0	0	0	0	-	-
CC(C)C(OC(=O)c1nsc(Cl)c1Cl)C(=O)NC1CCCCC1 (centres undefined)	0	0	0	0	0	0	-	-
CC1CCCCC1NC(=O)CSc1nnc(-c2ccco2)n1N (centres undefined)	0	0	0	0	0	0	-	-
